Data published in PubChem BioAssay (EPA / NIEHS).
Several values for one entry are separate records, joined by “and”; a condition that tells them apart may be missing. Identical values can stand only once. A structure can be active in one record and inactive in another. Activity calls are given as the source filed them. How the source made its calls: active means hit-call score of the fitted dose curve at least 0.9, where 1 is the maximum; inactive means score below 0.9.

Experiments:
[1] = BSK_3C_SRB: Viability Assessment in the BioMAP Diversity Plus: 3C Assay (AID 2283023); details: primary human endothelial cells (HUVEC);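 further: fitted both ways against DMSO so a hit may be signal rise or drop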
Outline: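 Human umbilical vein endothelial cells in the 3C system, treated 24 h. Total protein measured by 0.1% sulforhodamine B staining after 10% TCA fixation, read at 560 nm; bidirectional fit versus DMSO.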

[2] = read-out: Matrix Metallopeptidase 1 (MMP1), MMP1 (gene 4312); assay: BSK_BE3C_MMP1: BioMAP Diversity Plus: BE3C Assay for Matrix Metallopeptidase 1 (MMP1) Biomarker Activity (AID 2283024); details: primary human bronchial epithelial cells; actives raise or lower the signal
Outline: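 ELISA measurement of MMP-1 after 24 h compound exposure of primary human bronchial epithelial cells. Changes in either direction fitted relative to DMSO; parallel SRB staining checked overt cytotoxicity.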

[3] = BSK_3C_Vis: BioMAP Diversity Plus: 3C Assay for Morphology Visualization (AID 2283025); details: primary human endothelial cells (HUVEC);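 further: fitted both ways so gain or loss versus DMSO counts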;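 on AC50: light microscopy image of cell morphology used as background control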
Outline: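 Light-microscopy visualization of HUVEC cultures at 24 h post-treatment, with DMSO as baseline for bidirectional fitting.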

[4] = read-out: Pselectin, SELP (gene 6403); assay: BSK_4H_Pselectin: BioMAP Diversity Plus: 4H Assay for Pselectin Biomarker Activity (AID 2283026); details: primary human endothelial cells (HUVEC); actives raise or lower the signal
Outline: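 ELISA of surface P-selectin on HUVEC, 24 h after dosing, with parallel SRB staining (0.1% after 10% TCA fixation, 560 nm) for overt cytotoxicity. Activity fitted in both directions relative to DMSO.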

[5] = BSK_4H_SRB: Viability Assessment in the BioMAP Diversity Plus: 4H Assay (AID 2283027); details: primary human endothelial cells (HUVEC);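 further: cells exposed to compound for 24 h before staining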;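 on AC50: curves fitted both ways versus DMSO so AC50 may be loss or gain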
Outline: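 Cytotoxicity readout: sulforhodamine B (0.1%) staining of total protein after 10% TCA fixation, measured at 560 nm in human umbilical vein endothelium at 24 h. DMSO set the baseline; fitting was bidirectional.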

[6] = BSK_BE3C_SRB: Viability Assessment in the BioMAP Diversity Plus: BE3C Assay (AID 2283028); details: primary human bronchial epithelial cells
Outline: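 Human bronchial epithelial primary cells in confluent culture, 24 h after chemical dosing; total protein by 0.1% SRB staining after 10% TCA fixation, read at 560 nm. Bidirectional fitting versus DMSO baseline.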

[7] = read-out: Thrombomodulin, THBD (gene 7056); assay: BSK_3C_Thrombomodulin: BioMAP Diversity Plus: 3C Assay for Thrombomodulin Biomarker Activity (AID 2283029); details: primary human endothelial cells (HUVEC); actives raise or lower the signal
Outline: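 ELISA measurement of thrombomodulin on HUVEC surface 24 h after chemical dosing; activity fitted in both directions relative to DMSO vehicle.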

[8] = read-out: Urokinase-type plasminogen activator receptor (uPAR), PLAUR (gene 5329); assay: BSK_4H_uPAR: BioMAP Diversity Plus: 4H Assay for Urokinase-type plasminogen activator receptor (uPAR) Biomarker Activity (AID 2283030); details: primary human endothelial cells (HUVEC); actives raise or lower the signal
Outline: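 Human umbilical vein endothelial cells in the 4H system, 24 h after chemical dosing. Cell-surface uPAR measured by ELISA, fitted in both directions versus DMSO; cytotoxicity checked by SRB total protein in parallel cultures.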

[9] = read-out: Vascular endothelial growth factor receptor 2 (Homo sapiens) (UniProt P35968); assay: BSK_4H_VEGFRII: BioMAP Diversity Plus: 4H Assay for Vascular endothelial growth factor receptor 2 (VEGFR2) Biomarker Activity (AID 2283031); details: primary human endothelial cells (HUVEC); actives raise or lower the signal
Outline: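 Primary human umbilical vein endothelial cells (4H system), 24 h exposure; cell-surface VEGFR2 measured by ELISA. Bidirectional fitting versus DMSO; cytotoxicity checked in parallel by SRB total-protein staining.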

[10] = read-out: Human Leukocyte Antigen - DR isotype (HLADR), HLA-DRA (gene 3122); assay: BSK_BE3C_HLADR: BioMAP Diversity Plus: BE3C Assay for Human Leukocyte Antigen - DR isotype (HLADR) Biomarker Activity (AID 2283032); details: primary human bronchial epithelial cells; actives raise or lower the signal
Outline: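 Cell-surface HLA-DR ELISA readout at 24 h after dosing in the BE3C primary human lung bronchial epithelial system; gain or loss of signal against DMSO, with parallel sulforhodamine B staining of total protein for overt cytotoxicity.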

[11] = read-out: Vascular cell adhesion molecule 1 (VCAM1), VCAM1 (gene 7412); assay: BSK_4H_VCAM1: BioMAP Diversity Plus: 4H Assay for Vascular cell adhesion molecule 1 (VCAM1) Biomarker Activity (AID 2283033); details: primary human endothelial cells (HUVEC); actives raise or lower the signal
Outline: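 VCAM-1 ELISA read 24 h after chemical dosing of HUVEC in the BioMAP 4H system, with gain or loss of signal fitted relative to DMSO. Parallel SRB staining (560 nm) checked overt cytotoxicity.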

[12] = read-out: Interferon-gamma inducible Protein 10 (IP10), CXCL10 (gene 3627); assay: BSK_BE3C_IP10: BioMAP Diversity Plus: BE3C Assay for Interferon-gamma inducible Protein 10 (IP10) Biomarker Activity (AID 2283034); details: primary human bronchial epithelial cells; actives raise or lower the signal
Outline: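 IP-10 quantified by ELISA in human primary bronchial epithelial cell cultures at 24 hours post-dosing. Gain or loss of signal fitted relative to DMSO; parallel SRB staining assessed overt cytotoxicity.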

[13] = read-out: Monokine induced gamma interferon (MIG), CXCL9 (gene 4283); assay: BSK_BE3C_MIG: BioMAP Diversity Plus: BE3C Assay for Monokine induced gamma interferon (MIG) Biomarker Activity (AID 2283035); details: primary human bronchial epithelial cells; actives raise or lower the signal
Outline: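 hu bronchial epithelial 1° cells, 24 h cpd; MIG by ELISA; bidirectional fit, DMSO = baseline.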

[14] = read-out: Transforming growth factor beta 1 (TGFb1), TGFB1 (gene 7040); assay: BSK_BE3C_TGFb1: BioMAP Diversity Plus: BE3C Assay for Transforming growth factor beta 1 (TGFb1) Biomarker Activity (AID 2283036;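 further: TGF-b1 protein level measured by ELISA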); details: primary human bronchial epithelial cells; actives raise or lower the signal
Outline: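 ELISA readout of TGF-b1 from human lung bronchial epithelial primary cells, taken 24 h post-treatment. Gain or loss of signal fitted relative to DMSO baseline, with parallel SRB staining for overt cytotoxicity.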

[15] = read-out: Plasminogen activator inhibitor-1 (PAI1), SERPINE1 (gene 5054); assay: BSK_BE3C_PAI1: BioMAP Diversity Plus: BE3C Assay for Plasminogen activator inhibitor-1 (PAI1) Biomarker Activity (AID 2283037); details: primary human bronchial epithelial cells; actives raise or lower the signal
Outline: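 PAI-1 was measured by ELISA in human primary bronchial epithelial cultures 24 h after chemical dosing, with cytotoxicity checked by SRB total-protein staining in parallel cultures. Activity was fitted in both directions relative to DMSO.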

[16] = read-out: urokinase plasminogen activator (uPA), PLAU (gene 5328); assay: BSK_BE3C_uPA: BioMAP Diversity Plus: BE3C Assay for urokinase plasminogen activator (uPA) Biomarker Activity (AID 2283038); details: primary human bronchial epithelial cells; actives raise or lower the signal;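 further: uPA protein level quantified by ELISA in cell cultures; uPA read one day after compound addition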
Outline: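 Primary human bronchial epithelial cells, uPA measured by ELISA 24 h after dosing. Bidirectional change relative to DMSO; cytotoxicity checked in parallel cultures by sulforhodamine B total-protein staining.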

[17] = read-out: Urokinase-type plasminogen activator receptor (uPAR), PLAUR (gene 5329); assay: BSK_BE3C_uPAR: BioMAP Diversity Plus: BE3C Assay for Urokinase-type plasminogen activator receptor (uPAR) Biomarker Activity (AID 2283039); details: primary human bronchial epithelial cells; actives raise or lower the signal;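 further: cells exposed to compound for one day before measurement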
Outline: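 uPAR levels were measured by ELISA after 24 h compound treatment of primary human bronchial epithelial cells, fitted in both directions relative to DMSO. Parallel SRB staining served as the cytotoxicity read-out.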

[18] = read-out: Interleukin-6 (IL6), IL6 (gene 3569); assay: BSK_CASM3C_IL6: BioMAP Diversity Plus: CASM3C Assay for Interleukin-6 (IL6) Biomarker Activity for (AID 2283040); details: primary human coronary artery smooth muscle cells; actives raise or lower the signal
[19] = read-out: Tissue plasminogen activator (tPA), PLAT (gene 5327); assay: BSK_BE3C_tPA: BioMAP Diversity Plus: BE3C Assay for Tissue plasminogen activator (tPA) Biomarker Activity (AID 2283041); details: primary human bronchial epithelial cells; actives raise or lower the signal
Outline: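 tPA measured by ELISA 24 h after dosing human primary bronchial epithelial cells (BE3C system). Changes in either direction were fitted against DMSO. Parallel cultures were stained with SRB to flag overt cytotoxicity.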

[20] = read-out: Interleukin-8 (IL8), CXCL8 (gene 3576); assay: BSK_CASM3C_IL8: BioMAP Diversity Plus: CASM3C Assay for Interleukin-8 (IL8) Biomarker Activity (AID 2283042); details: primary human coronary artery smooth muscle cells; actives raise or lower the signal;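 further: IL-8 protein level quantified by ELISA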

Measured: AC50

Oc1ccc2c(c1)-c1ccccc1C2
active: [1] 19.6 µM | [3] 39 µM | [5] 10.2 µM
inactive: all other assays above

CC(C)=CCC/C(C)=C\CO
inactive: all assays above

C1N2CN3CN1CN(C2)C3
inactive: all assays above

CCCCCCCCCCCCc1ccccc1
active: [4] 31.5 µM
inactive: all other assays above

Fc1ccccc1[C@@H](F)COC1CCC(Nc2ncnc3[nH]ncc23)CC1 (stereo partly drawn)
active: [1] 27.6 µM | [3] 39 µM | [4] 29.2 µM | [5] 30 µM | [8] 28.2 µM
inactive: all other assays above

COC(=O)CC(=O)OC
inactive: all assays above

CCNc1ccccc1
inactive: all assays above

COCCOc1cc2cc(C(=O)NC3CCN(C(C)C)CC3)n(CC(=O)Nc3ccc(Cl)cn3)c2cn1
inactive: all assays above

Cn1cnc([N+](=O)[O-])c1Sc1ncnc2nc[nH]c12
inactive: [2] | [3] | [4] | [5] | [6] | [7] | [8] | [9] | [10] | [11] | [12] | [13] | [14] | [15] | [16] | [17] | [18] | [19] | [20]
active: [1] 19.9 µM and 12.6 µM and 14 µM | [7] 3.36 µM | [11] 8.19 µM and 9.52 µM | [19] 6.7 µM

Cn1c(=O)cc(Oc2ccc(F)cc2F)c2cnc(NCC(C)(C)O)nc21
active: [7] 4.61 µM | [15] 9.04 µM | [18] 5.13 µM | [20] 3.16 µM
inactive: all other assays above

O=c1[nH]c2ccc(S(=O)CCN3CCC(Cc4ccc(F)cc4)CC3)cc2o1 (stereo not drawn)
active: [5] 3.97 µM | [8] 12.8 µM | [11] 15.3 µM
inactive: all other assays above

CC[C@H]1CC[C@H](NCc2cc3c(cc2OC)[C@H]2C[C@H]2C(=O)N3C)[C@H](c2ccccc2)N1
inactive: all assays above

O=C(NS(=O)(=O)/C=C/c1ccccc1)c1ccc(F)cc1Cl
active: [10] 6.15 µM
inactive: all other assays above
